# Reference: PubChem BioAssay (NCI)
# About 79,000 compounds went through this panel and 15% of them were active in at least one assay; those are over-represented in the sample as a whole. A number with no mark means an inactive call. Calls of active or inactive are those of the source. Cut-off read from the data, not from the text of the source: active = growth inhibition above about 70%; inactive = the rest.
# What was measured:
# [1] = NCI Yeast Anticancer Drug Screen. Data for the mec2-1 strain (AID 157); details: S. cerevisiae mec2-1 strain, hits give high values
# How it was run: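 Yeast mec2-1 mutant treated with compound. Readout: growth inhibition vs vehicle controls.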
# [2] = NCI Yeast Anticancer Drug Screen. Data for the rad14 strain (AID 159);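 note: 0% = growth of vehicle-treated control cultures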; details: S. cerevisiae rad14 strain growth inhibition, hits give high values
# How it was run: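 Screen for anticancer potential: a yeast strain altered in DNA damage repair is grown with compound, and reduced growth is quantified against vehicle controls.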
# [3] = NCI Yeast Anticancer Drug Screen. Data for the sgs1 mgt1 strain (AID 161);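 note: 0% = growth of cultures given vehicle only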; details: S. cerevisiae sgs1 mgt1 strain, hits give high values
# How it was run: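 Genetically altered yeast, compound exposure, growth inhibition relative to vehicle.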
# [4] = NCI Yeast Anticancer Drug Screen. Data for the CLN2oe strain (AID 163);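 note: 0% = growth of vehicle-only control cultures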; details: S. cerevisiae CLN2oe strain, hits give high values
# How it was run: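 Read-out: yeast growth inhibition, expressed relative to vehicle-only controls. The strain bears an engineered cell-cycle alteration.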
# [5] = NCI Yeast Anticancer Drug Screen. Data for the cln2 rad14 strain (AID 165);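 note: 0% = growth equal to vehicle treated cultures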; details: S. cerevisiae cln2 rad14 strain, hits give high values
# How it was run: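 cln2 rad14 yeast strain; compound exposure; growth inhibition read vs vehicle controls.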
# [6] = NCI Yeast Anticancer Drug Screen. Data for the bub3 strain (AID 167); details: S. cerevisiae bub3 mutant strain, hits give high values
# How it was run: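 Screening used yeast with an engineered genetic alteration affecting cell cycle control. Compound-exposed cultures were compared with vehicle cultures, and reduced growth was taken as inhibition.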
# [7] = NCI Yeast Anticancer Drug Screen. Data for the wt2 strain (AID 169);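 note: 0% = growth of vehicle-treated yeast cultures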; details: S. cerevisiae wt2 strain growth inhibition, hits give high values
# How it was run: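 Read-out: growth inhibition versus vehicle-treated control cultures after compound exposure of the yeast strain.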
# [8] = NCI Yeast Anticancer Drug Screen. Data for the mlh1 strain (AID 171);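 note: 0% = growth of vehicle-treated control cultures of the same strain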; details: S. cerevisiae mlh1 strain growth inhibition, hits give high values
# How it was run: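 Read-out: growth inhibition versus vehicle controls. Strain: engineered yeast with a defined DNA repair or cell cycle defect, compound-treated.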
# [9] = NCI Yeast Anticancer Drug Screen. Data for the sgs1 strain (AID 173);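 note: 0% = growth of vehicle-only control cultures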; details: S. cerevisiae sgs1 mutant, hits give high values
# How it was run: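 Read-out: yeast growth inhibition relative to vehicle controls, following compound exposure of a strain with a defined DNA repair/cell cycle alteration.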
# [10] = NCI Yeast Anticancer Drug Screen. Data for the mlh1 rad18 strain (AID 175); details: S. cerevisiae mlh1 rad18 strain growth inhibition, hits give high values
# How it was run: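 Yeast w/ defined DNA-repair lesions; compound exposure; growth vs vehicle controls → % inhibition.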
# [11] = NCI Yeast Anticancer Drug Screen. Data for the rad18 strain (AID 177); details: S. cerevisiae rad18 mutant growth inhibition, hits give high values
# How it was run: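 Readout: growth inhibition vs vehicle controls. Cells: genetically altered yeast strain, DNA repair defect.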
# [12] = NCI Yeast Anticancer Drug Screen. Data for the rad52 strain (AID 147);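 note: 0% = growth of vehicle-treated control cultures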; details: S. cerevisiae rad52 mutant growth inhibition, hits give high values
# How it was run: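 Read-out: growth inhibition versus vehicle-treated controls. Cells were a DNA repair-deficient yeast strain treated with compounds.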
# [13] = NCI Yeast Anticancer Drug Screen. Data for the wt1 strain (AID 149);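 note: 0% = growth of vehicle-treated wt1 cultures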; details: S. cerevisiae wt1 strain (SPY 50644) growth inhibition, hits give high values
# How it was run: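 Using yeast strain wt1, compound-induced growth inhibition was determined against vehicle-treated cultures.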
# [14] = NCI Yeast Anticancer Drug Screen. Data for the rad50EPP+ strain (AID 151);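 note: 0% = growth of vehicle-treated control cultures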; details: S. cerevisiae rad50 mutant strain, hits give high values
# How it was run: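 Growth inhibition read against vehicle controls in rad50EPP+ yeast, a strain altered in DNA damage repair, after compound exposure.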
# [15] = NCI Yeast Anticancer Drug Screen. Data for the rad50 strain (AID 155);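 note: 0% = growth of vehicle-only cultures of the same strain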; details: S. cerevisiae rad50 strain growth inhibition, hits give high values
# How it was run: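 Relative growth inhibition (compound vs vehicle) was measured in yeast with a defined repair-gene alteration.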
# [16] = at 5.0 µM (retest, dose inferred, filed as 0.5)
# [17] = at 50.0 µM (retest, dose inferred, filed as 5.0)
smiles,measurement,setting,value
C/C(CCl)=N/NC1=NC(c2ccccc2Cl)P(=O)(NCCCNP2(=O)SC(N/N=C(/C)CCl)=NC2c2ccccc2Cl)S1 (stereo unspecified),growth inhibition,[1]; at 100.0 µM,-1%
same,growth inhibition,[2]; at 1.2 µM,0%
same,growth inhibition,[2]; at 3.7 µM,-1%
same,growth inhibition,[2]; at 11.0 µM,-4%
same,growth inhibition,[2]; at 33.0 µM,2%
same,growth inhibition,[2]; at 100.0 µM,5%
same,growth inhibition,[3]; [16],-2%
same,growth inhibition,[3]; [17],51%
same,growth inhibition,[3]; at 50.0 µM,93.2% (active)
same,growth inhibition,[4]; at 1.2 µM,-13%
same,growth inhibition,[4]; at 3.7 µM,-4%
same,growth inhibition,[4]; at 11.0 µM,-1%
same,growth inhibition,[4]; at 33.0 µM,-16%
same,growth inhibition,[4]; at 100.0 µM,-22%
same,growth inhibition,[5]; [16],-18%
same,growth inhibition,[5]; [17],-4%
same,growth inhibition,[5]; at 50.0 µM,92.3% (active)
same,growth inhibition,[6]; at 1.2 µM,0%
same,growth inhibition,[6]; at 3.7 µM,-5%
same,growth inhibition,[6]; [16],-32%
same,growth inhibition,[6]; at 11.0 µM,0%
same,growth inhibition,[6]; at 33.0 µM,25%
same,growth inhibition,[6]; [17],61%
same,growth inhibition,[6]; at 50.0 µM,95.2% (active)
same,growth inhibition,[6]; at 100.0 µM,18%
same,growth inhibition,[7]; at 1.2 µM,0%
same,growth inhibition,[7]; at 3.7 µM,-2%
same,growth inhibition,[7]; at 11.0 µM,-2%
same,growth inhibition,[7]; at 33.0 µM,17%
same,growth inhibition,[7]; at 100.0 µM,13%
same,growth inhibition,[8]; at 1.2 µM,-2%
same,growth inhibition,[8]; at 3.7 µM,3%
same,growth inhibition,[8]; at 11.0 µM,4%
same,growth inhibition,[8]; at 33.0 µM,22%
same,growth inhibition,[8]; at 100.0 µM,16%
same,growth inhibition,[9]; at 1.2 µM,0%
same,growth inhibition,[9]; at 3.7 µM,-2%
same,growth inhibition,[9]; at 11.0 µM,0%
same,growth inhibition,[9]; at 33.0 µM,19%
same,growth inhibition,[9]; at 100.0 µM,16%
same,growth inhibition,[10]; [16],-5%
same,growth inhibition,[10]; [17],18%
same,growth inhibition,[10]; at 50.0 µM,95.9% (active)
same,growth inhibition,[11]; at 1.2 µM,1%
same,growth inhibition,[11]; at 3.7 µM,10%
same,growth inhibition,[11]; at 11.0 µM,9%
same,growth inhibition,[11]; at 33.0 µM,27%
same,growth inhibition,[11]; at 100.0 µM,23%
OC(c1ccc(Br)cc1)C(Cl)(Cl)Cl (stereo unspecified),growth inhibition,[12]; at 1.2 µM,-5%
same,growth inhibition,[12]; at 3.7 µM,-1%
same,growth inhibition,[12]; at 11.0 µM,5%
same,growth inhibition,[12]; at 33.0 µM,87% (active)
same,growth inhibition,[12]; at 100.0 µM,98% (active)
same,growth inhibition,[13]; at 1.2 µM,-13%
same,growth inhibition,[13]; at 3.7 µM,-11%
same,growth inhibition,[13]; at 11.0 µM,-1%
same,growth inhibition,[13]; at 33.0 µM,89% (active)
same,growth inhibition,[13]; at 100.0 µM,99% (active)
same,growth inhibition,[14]; at 1.2 µM,4%
same,growth inhibition,[14]; at 3.7 µM,3%
same,growth inhibition,[14]; at 11.0 µM,4%
same,growth inhibition,[14]; at 33.0 µM,38%
same,growth inhibition,[14]; at 100.0 µM,95% (active)
same,growth inhibition,[15]; at 1.2 µM,16%
same,growth inhibition,[15]; at 3.7 µM,14%
same,growth inhibition,[15]; [16],71% (active)
same,growth inhibition,[15]; at 11.0 µM,21%
same,growth inhibition,[15]; at 33.0 µM,84% (active)
same,growth inhibition,[15]; [17],99% (active)
same,growth inhibition,[15]; at 50.0 µM,81.2% (active)
same,growth inhibition,[15]; at 100.0 µM,97% (active)
same,growth inhibition,[1]; at 1.2 µM,-19%
same,growth inhibition,[1]; at 3.7 µM,-19%
same,growth inhibition,[1]; [16],89% (active)
same,growth inhibition,[1]; at 11.0 µM,-1%
same,growth inhibition,[1]; at 33.0 µM,92% (active)
same,growth inhibition,[1]; [17],99% (active)
same,growth inhibition,[1]; at 50.0 µM,86.8% (active)
same,growth inhibition,[1]; at 100.0 µM,99% (active)
same,growth inhibition,[2]; at 1.2 µM,-23%
same,growth inhibition,[2]; at 3.7 µM,-16%
same,growth inhibition,[2]; at 11.0 µM,-7%
same,growth inhibition,[2]; at 33.0 µM,84% (active)
same,growth inhibition,[2]; at 100.0 µM,98% (active)
same,growth inhibition,[3]; [16],3%
same,growth inhibition,[3]; [17],97% (active)
same,growth inhibition,[3]; at 50.0 µM,84.5% (active)
same,growth inhibition,[4]; at 1.2 µM,25%
same,growth inhibition,[4]; at 3.7 µM,10%
same,growth inhibition,[4]; at 11.0 µM,18%
same,growth inhibition,[4]; at 33.0 µM,87% (active)
same,growth inhibition,[4]; at 100.0 µM,97% (active)
same,growth inhibition,[5]; [16],68%
same,growth inhibition,[5]; [17],98% (active)
same,growth inhibition,[5]; at 50.0 µM,80.8% (active)
same,growth inhibition,[6]; at 1.2 µM,-17%
same,growth inhibition,[6]; at 3.7 µM,15%
same,growth inhibition,[6]; [16],-15%
same,growth inhibition,[6]; at 11.0 µM,3%
same,growth inhibition,[6]; at 33.0 µM,91% (active)
same,growth inhibition,[6]; [17],97% (active)
same,growth inhibition,[6]; at 50.0 µM,81.7% (active)
same,growth inhibition,[6]; at 100.0 µM,99% (active)
same,growth inhibition,[7]; at 1.2 µM,-17%
same,growth inhibition,[7]; at 3.7 µM,-15%
same,growth inhibition,[7]; at 11.0 µM,-21%
same,growth inhibition,[7]; at 33.0 µM,78% (active)
same,growth inhibition,[7]; at 100.0 µM,98% (active)
same,growth inhibition,[8]; at 1.2 µM,-10%
same,growth inhibition,[8]; at 3.7 µM,-18%
same,growth inhibition,[8]; at 11.0 µM,-6%
same,growth inhibition,[8]; at 33.0 µM,80% (active)
same,growth inhibition,[8]; at 100.0 µM,97% (active)
same,growth inhibition,[9]; at 1.2 µM,11%
same,growth inhibition,[9]; at 3.7 µM,5%
same,growth inhibition,[9]; at 11.0 µM,14%
same,growth inhibition,[9]; at 33.0 µM,84% (active)
same,growth inhibition,[9]; at 100.0 µM,98% (active)
same,growth inhibition,[10]; [16],62%
same,growth inhibition,[10]; [17],99% (active)
same,growth inhibition,[10]; at 50.0 µM,76.2% (active)
same,growth inhibition,[11]; at 1.2 µM,4%
same,growth inhibition,[11]; at 3.7 µM,4%
same,growth inhibition,[11]; at 11.0 µM,32%
same,growth inhibition,[11]; at 33.0 µM,90% (active)
same,growth inhibition,[11]; at 100.0 µM,98% (active)
